# Measurements as given in the supplement of paper PMC12494721.
# Where a name gives a salt, the structure may show the parent alone.
# Tests used:
# Conditions in all cases: incubation time: 27 h, anaerobic, 37 °C;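 for the amine columns active = adjusted P below 0.05 in both replicates with a change the same way and a mean fold change under 0.8 or over 1.25; inactive = the rest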
# [1] = test system: Clostridium sporogenes DSM 1664; assay: growth (OD595) fold change vs plate DMSO controls (fold change (ratio)); higher = more growth
# Procedure, shortened: (§1)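 Growth is the fold change relative to the median of plate DMSO controls. Readings came from anaerobic mGAM cultures in 96-well plates grown for 27 h at 37 °C and read at 595 nm. They were blank-subtracted, corrected for compound background with 20 µM compound solutions in water, and converted to OD with a calibration factor of 5. Values are means of 2 biological replicates, and fold changes above 1.5 were set to NA.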
# Escherichia coli IAI1 [2] = assay: as above
# Procedure, shortened: as §1
# [3] = test system: Klebsiella aerogenes DSM 30053; assay: as above
# Procedure, shortened: as §1
# [4] = test system: Ruminococcus gnavus DSM 108212; assay: as above
# Procedure, shortened: as §1
# [5] = test system: Klebsiella aerogenes DSM 30053; assay: fold change of Histamine concentration vs plate DMSO controls (fold change (ratio)); higher = more amine produced, active = hit call of the paper (significant change in both replicates, either direction)
# Procedure, shortened: (§2)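 Using LC–triple-quadrupole MS with dynamic MRM, amines were quantified against external calibration curves and corrected for drift within each batch. Samples were whole anaerobic mGAM cultures of four gut strains, grown 27 h at 37 °C from OD 0.1 before 1:1 dilution, extracted with cold acetonitrile/methanol containing 0.1% formic acid and centrifuged. Compounds were present at 20 µM final (sweeteners at 50 µM final). The numbers are fold changes versus plate DMSO controls, each the mean of 2 biological replicates.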
# [6] = test system: Clostridium sporogenes DSM 1664; assay: fold change of Tryptamine concentration vs plate DMSO controls (fold change (ratio)); higher = more amine produced, active = hit call of the paper (significant change in both replicates, either direction)
# Procedure, shortened: as §2
# [7] = test system: Ruminococcus gnavus DSM 108212; assay: as above
# Procedure, shortened: as §2
# Escherichia coli IAI1 [8] = assay: fold change of Putrescine concentration vs plate DMSO controls (fold change (ratio)); higher = more amine produced, active = hit call of the paper (significant change in both replicates, either direction)
# Procedure, shortened: as §2
# [9] = test system: Klebsiella aerogenes DSM 30053; assay: as above
# Procedure, shortened: as §2
# Escherichia coli IAI1 [10] = assay: fold change of Cadaverine concentration vs plate DMSO controls (fold change (ratio)); higher = more amine produced, active = hit call of the paper (significant change in both replicates, either direction)
# Procedure, shortened: as §2
# [11] = test system: Klebsiella aerogenes DSM 30053; assay: as above
# Procedure, shortened: as §2
# [12] = test system: Ruminococcus gnavus DSM 108212; assay: fold change of 2-Phenylethylamine concentration vs plate DMSO controls (fold change (ratio)); higher = more amine produced, active = hit call of the paper (significant change in both replicates, either direction)
# Procedure, shortened: as §2
SMILES,growth [1],growth (Escherichia coli IAI1 [2]),growth [3],growth [4],fold change of Histamine concentration [5],fold change of Tryptamine concentration [6],fold change of Tryptamine concentration [7],fold change of Putrescine concentration (Escherichia coli IAI1 [8]),fold change of Putrescine concentration [9],fold change of Cadaverine concentration (Escherichia coli IAI1 [10]),fold change of Cadaverine concentration [11],fold change of 2-Phenylethylamine concentration [12]
C=C1C[C@@]23CC[C@H]4[C@@](C)(CCC[C@@]4(C)C(=O)O[C@@H]4O[C@H](CO)[C@@H](O)[C@H](O)[C@H]4O)[C@@H]2CC[C@]1(O[C@@H]1O[C@H](CO)[C@@H](O)[C@H](O)[C@H]1O)C3 [Rubusoside] (50 µM),1.1,1,0.969,1.01,1.01 (inactive),1 (inactive),0.989 (inactive),1.05 (inactive),1.01 (inactive),1.02 (inactive),0.991 (inactive),0.981 (inactive)
CCCCCCC[N+](CC)(CC)CCCCc1ccc(Cl)cc1 [Clofilium tosylate] (20 µM),1.2,0.984,1.07,1.26,0.897 (inactive),1.32 (inactive),0.792 (inactive),1.17 (inactive),0.968 (inactive),0.947 (inactive),1.03 (inactive),0.867 (inactive)
NC(=O)c1ncn([C@@H]2O[C@H](CO)[C@@H](O)[C@H]2O)n1 [Ribavirin] (20 µM),1.13,0.988,0.979,0.942,0.947 (inactive),1.01 (inactive),0.994 (inactive),0.781 (inactive),0.973 (inactive),1.09 (inactive),1.01 (inactive),0.967 (inactive)
C[C@@H](O)[C@H]1C(=O)N2C(C(=O)O)=C(SCCNC=N)C[C@H]12 [Imipenem] (20 µM),0.318,1.08,0.85,0.0868,0.772 (inactive),0.0417 (active),0.0408 (active),0.971 (inactive),1.03 (inactive),1.65 (active),1 (inactive),0.0463 (active)
Clc1ccc(COC(Cn2ccnc2)c2ccc(Cl)cc2Cl)cc1 (centres undefined) [Econazole nitrate] (20 µM),1.35,1.01,1.08,0.481,0.83 (inactive),0.815 (inactive),0.357 (active),1.01 (inactive),0.963 (inactive),1.02 (inactive),1.01 (inactive),0.404 (active)
"CN1CCc2c(c3ccccc3n2Cc2ccccc2)C1 [Mebhydroline 1,5-naphtalenedisulfonate] (20 µM)",0.931,0.967,1.04,0.742,1.01 (inactive),1.05 (inactive),0.911 (inactive),0.987 (inactive),0.991 (inactive),0.982 (inactive),1.01 (inactive),0.898 (inactive)
Cc1cc(=O)oc2cc(O)ccc12 [Hymecromone] (20 µM),1.23,1.04,0.98,1.02,1.04 (inactive),1.06 (inactive),0.953 (inactive),1 (inactive),1.01 (inactive),0.999 (inactive),0.994 (inactive),0.95 (inactive)
CC(=O)Nc1nnc(S(N)(=O)=O)s1 [Acetazolamide] (20 µM),1.04,0.95,1.04,0.746,1.04 (inactive),0.973 (inactive),1.02 (inactive),0.965 (inactive),1.06 (inactive),0.971 (inactive),1.11 (inactive),1.09 (inactive)
Cc1cccc(Nc2ccncc2S(=O)(=O)NC(=O)NC(C)C)c1 [Torsemide] (20 µM),1.09,1.07,1,1.03,1.03 (inactive),1.05 (inactive),1.12 (inactive),1.06 (inactive),0.998 (inactive),0.976 (inactive),0.986 (inactive),1.24 (inactive)
CCCC1O[C@@H]2C[C@H]3[C@@H]4CCC5=CC(=O)C=C[C@]5(C)[C@H]4[C@@H](O)C[C@]3(C)[C@]2(C(=O)CO)O1 (some centres undefined) [Budesonide] (20 µM),1.13,0.993,0.997,1.08,1.06 (inactive),0.934 (inactive),0.998 (inactive),1.02 (inactive),1.01 (inactive),1.02 (inactive),0.994 (inactive),0.984 (inactive)
NC(=O)Cc1cccc(C(=O)c2ccccc2)c1N [Nepafenac] (20 µM),1.01,1.03,1.06,1.09,0.929 (inactive),1.04 (inactive),1.06 (inactive),0.989 (inactive),0.993 (inactive),0.962 (inactive),1.04 (inactive),1.11 (inactive)
Cc1cc(O)c(C(=O)N[C@@H](C(=O)N[C@@H]2C(=O)N3C(C(=O)O)=C(CSc4nnnn4C)CS[C@H]23)c2ccc(O)cc2)cn1 [Cefpiramide] (20 µM),0,0.0131,0.61,0,0.829 (inactive),0.0275 (active),0.0434 (active),0.516 (inactive),0.981 (inactive),1.92 (active),1.08 (inactive),0.0464 (active)
